Test results as given in PubChem BioAssay (NCI).
The panel holds about 83,000 compounds, 20% with a hit somewhere; the sample as a whole holds those more often.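 Interpretation: 100, growth as untreated; towards 0, rising growth inhibition; 0, no net growth; 0 to -100, cell death. Compounds scoring below 10 were considered active.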 The source made the active and inactive calls.

Assays:
Experiment in all cases: NCI-60 one-dose screen, 48 h (100 = growth as untreated, 0 = no growth, -100 = all killed)
Settings in all cases: 10 µM unless noted
NCI-H23 lung = system: NCI-H23 lung
NCI-H226 lung = system: NCI-H226 lung
NCI-H322M lung = system: NCI-H322M lung
HOP-62 NSCLC = system: HOP-62 NSCLC
NCI-H460 lung = system: NCI-H460 lung
HOP-92 NSCLC = system: HOP-92 NSCLC
NCI-H522 lung = system: NCI-H522 lung
A549/ATCC NSCLC = system: A549/ATCC NSCLC
786-0 renal = system: 786-0 renal
COLO 205 colon = system: COLO 205 colon

Measured: growth

O=C(CNc1nnc(-c2ccc(Cl)cc2)o1)Nc1ccc(-c2nc3ccccc3s2)cc1
inactive: NCI-H23 lung 88.7% | NCI-H226 lung 82.9% | NCI-H322M lung 95.1% | HOP-62 NSCLC 107% | NCI-H460 lung 99.7% | HOP-92 NSCLC 87.9% | NCI-H522 lung 77.1% | A549/ATCC NSCLC 95.8% | 786-0 renal 101% | COLO 205 colon 104%

COc1ccc(Nc2ncccc2NC(=O)c2cn(Cc3cccc(Oc4ccccc4)c3)nn2)cc1
inactive: NCI-H23 lung 91.8% | NCI-H226 lung 93.8% | NCI-H322M lung 82.9% | HOP-62 NSCLC 106% | NCI-H460 lung 96.5% | HOP-92 NSCLC 99.6% | NCI-H522 lung 77.8% | A549/ATCC NSCLC 80.2% | 786-0 renal 102% | COLO 205 colon 102%

C=CC(=O)N1CCC[C@H](n2c(=O)n(-c3ccc(Oc4ccccc4)cc3)c3c(N)ncnc32)C1
inactive: NCI-H23 lung 92.7% | NCI-H226 lung 79.1% | NCI-H322M lung 19.3% | HOP-62 NSCLC 82.8% | NCI-H460 lung 96.2% | HOP-92 NSCLC 85.7% | NCI-H522 lung 11.3% | A549/ATCC NSCLC 58.3% | 786-0 renal 85.3% | COLO 205 colon 93.1%

CCc1nc2ccc(Cc3ccc(C(=O)NO)cc3)cc2c(=O)n1CCc1ccccc1
inactive: NCI-H322M lung 12.1%
active: NCI-H23 lung -67.9% | NCI-H226 lung -28.5% | HOP-62 NSCLC -43.4% | NCI-H460 lung 0.149% | HOP-92 NSCLC -29.5% | NCI-H522 lung -86.5% | A549/ATCC NSCLC -41.7% | 786-0 renal -58.3% | COLO 205 colon -69.7%

O=C1NC(=O)/C(=C/c2ccc3nccc(-c4ccncc4)c3c2)S1
active: NCI-H23 lung -17.4% | NCI-H226 lung -54.5% | NCI-H322M lung -50.8% | HOP-62 NSCLC -36.1% | NCI-H460 lung -2.65% | HOP-92 NSCLC -41.1% | NCI-H522 lung -95.6% | A549/ATCC NSCLC -51.8% | 786-0 renal -41.6% | COLO 205 colon -56.6%

CCOc1cccc(/C=N/NC(=O)c2ccccc2Nc2ccnc(C(F)(F)F)c2)c1O
inactive: NCI-H23 lung 21.6% | NCI-H322M lung 22.2% | HOP-92 NSCLC 25.2% | NCI-H522 lung 16.6% | A549/ATCC NSCLC 15%
active: NCI-H226 lung -15.2% | HOP-62 NSCLC -7.4% | NCI-H460 lung -8.7% | 786-0 renal 3.64% | COLO 205 colon 9.3%

O=c1[nH]ccc2c(S(=O)(=O)N3CCCNCC3)cccc12
inactive: NCI-H23 lung 78.5% | NCI-H226 lung 81.7% | NCI-H322M lung 29.6% | HOP-62 NSCLC 68.8% | NCI-H460 lung 95.3% | HOP-92 NSCLC 30% | NCI-H522 lung 17.3% | A549/ATCC NSCLC 81.3% | 786-0 renal 54% | COLO 205 colon 112%

O=C(Cn1c(=O)ccn(CCCCCCCCOc2ccc(Br)cc2)c1=O)Nc1ccc(Oc2ccc(Cl)cc2)cc1
inactive: NCI-H23 lung 47.8% | NCI-H226 lung 56.6% | NCI-H322M lung 102% | HOP-62 NSCLC 67.1% | NCI-H460 lung 56.8% | HOP-92 NSCLC 22.4% | NCI-H522 lung 44.6% | A549/ATCC NSCLC 54.4% | 786-0 renal 65.7% | COLO 205 colon 76.7%

COC(=O)Nc1nc2ccc(C(=O)c3ccc(N(C)C4COC4)cc3)cc2[nH]1
inactive: NCI-H23 lung 30.5% | NCI-H226 lung 67.2% | NCI-H322M lung 48.3% | HOP-62 NSCLC 10.2% | HOP-92 NSCLC 46.8% | A549/ATCC NSCLC 14.9% | 786-0 renal 27.8%
active: NCI-H460 lung 3.28% | NCI-H522 lung -31.5% | COLO 205 colon -38.8%

CC(C)=CCc1cc2c(cc1O)C1=C(C(=O)C3=C(C1=O)S(=O)(=O)CCN3)C(C=C(C)C)O2 (stereo not given)
active: NCI-H23 lung -35.9% | NCI-H226 lung -54.1% | NCI-H322M lung -76.2% | HOP-62 NSCLC -52.7% | NCI-H460 lung -50.4% | HOP-92 NSCLC -11.7% | NCI-H522 lung -50.8% | A549/ATCC NSCLC -42.4% | 786-0 renal -12.3% | COLO 205 colon -69.8%

C[C@H]1Oc2cc(cnc2N)-c2c(nn(C)c2C#N)CN(C)C(=O)c2ccc(F)cc21
inactive: NCI-H23 lung 84% | NCI-H226 lung 92.2% | NCI-H322M lung 104% | HOP-62 NSCLC 50% | NCI-H460 lung 96.7% | HOP-92 NSCLC 48.4% | NCI-H522 lung 66.5% | A549/ATCC NSCLC 66.1% | 786-0 renal 77.9% | COLO 205 colon 36.3%

CC1(C=O)NC(=O)NC1=O (stereo not given)
inactive: NCI-H23 lung 105% | NCI-H226 lung 92.8% | NCI-H322M lung 102% | HOP-62 NSCLC 68.4% | NCI-H460 lung 108% | HOP-92 NSCLC 96.4% | NCI-H522 lung 77.1% | A549/ATCC NSCLC 55.7% | 786-0 renal 104% | COLO 205 colon 100%

CC1(C)NC(=O)c2[nH]c3c(Cl)c(Cl)ccc3c2C1C#N (stereo not given)
inactive: NCI-H23 lung 75.8% | NCI-H226 lung 53.9% | NCI-H322M lung 90.5% | HOP-62 NSCLC 82.5% | NCI-H460 lung 88.7% | HOP-92 NSCLC 54.3% | NCI-H522 lung 67.8% | A549/ATCC NSCLC 80.1% | 786-0 renal 82.6% | COLO 205 colon 92.3%
